The source of these data is PubChem BioAssay.

Calls of active or inactive are those of the source. Unless noted, the rule behind the calls is not given here.

A short description of assay [1]: anti-His antibody binders, primary screen, artefact control for SMM control protein annotation, biochemical, small-molecule microarray, 635 nm fluorescence (AID 1128).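 Note: score merges feature fluorescence with signal-to-noise for each printed compound spot.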 To be noted: anti-His Alexa647 antibody binding, higher = more signal.
For assay [2], the system named is Human papillomavirus type 1a E7 protein (residues 1-88). Nature of the assay: HPV1a E7 small-molecule binders, primary screen, biochemical, small-molecule microarray, residues 1-88, 635 nm (AID 1129). To be noted: small-molecule microarray binding, fluorescence 635 nm; higher = more signal.
Assay [3] concerns the target Focal adhesion kinase 1 (Homo sapiens) (UniProt Q05397). Nature of the assay: small-molecule microarray binders of FAK, primary screen, biochemical, 635/667 nm fluorescence, BSA, DTT (AID 1130).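 Note: composite of spot emission at 667 nm and signal to noise over triplicate slides.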 The following applies: PTK2 binding, 635 nm fluorescence, higher = more signal.
Assay [4] deals with Fibrinogen (Alexa647-labelled). Nature of the assay: fibrinogen binders on compound microarrays, profiling panel, artefact control for SMM control-protein annotation, biochemical, small-molecule microarray, 635/667 nm fluorescence (AID 1131).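 Note: z-score merges 667 nm fluorescence with per-spot signal-to-noise over triplicate slides.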 To be noted: fibrinogen-A647 binding fluorescence, higher = more signal.
Assay [5] has as its target Follistatin (Homo sapiens) (UniProt P19883). The assay can be described thus: follistatin binders on small-molecule microarrays, primary screen, biochemical, small-molecule microarray, 635/667 nm fluorescence (AID 1132). The following applies: FST binding, 635 nm fluorescence, higher = more signal.
The target of assay [6] is Fibroblast growth factor 2 (Homo sapiens) (UniProt P09038). The assay can be described thus: FGF2 binders on small-molecule microarrays, primary screen, biochemical, small-molecule microarray, 635/667 nm fluorescence (AID 1133). The following applies: small-molecule microarray binding, FGF2, fluorescence 635/667; higher = more signal.
Assay [7] in a line: mitochondrial membrane potential change in A549 cells, profiling panel, cell-based, JC-1 fluorescence, basal, 24 h, 100 nL (AID 1138).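 Note: A549 lung adenocarcinoma cells under basal conditions with no added stimulus; test concentration not given here.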 The following applies: higher = more signal.
The subject of a further assay is Lefty1. The assay can be described thus: Lefty1 binders on small-molecule microarrays, primary screen, biochemical, small-molecule microarray, 635/667 nm fluorescence (AID 1139). To be noted: small-molecule microarray binding, fluorescence 635/667; higher = more signal.
The subject of assay [8] is wheat germ agglutinin (Triticum aestivum), Alexa647-labelled. Nature of the assay: wheat germ agglutinin binders on compound microarrays, profiling panel, artefact control for SMM control-protein annotation, biochemical, small-molecule microarray, 635/667 nm fluorescence (AID 1140).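 Note: score merges 667 nm feature emission with signal to noise over triplicate slides.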 The following applies: WGA-A647 binding, 635 nm fluorescence, higher = more signal.
Assay [9] addresses Luciferin 4-monooxygenase (Photinus pyralis) (UniProt P08659). Nature of the assay: firefly luciferase enzyme inhibitors, primary screen, biochemical, luminescence, purified enzyme, 2006 set (AID 1141).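 Note: cell-free assay with purified firefly luciferase at 100 ng per well in PBS; test concentration not given here.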 The following applies: SteadyGlo luminescence, 30 min, higher = more signal, called active from +8 up or from −8 down.
For assay [10], the system named is Wnt5a (protein binding on small-molecule microarray). The assay can be described thus: Wnt5a binders on small-molecule microarray, primary screen, biophysical, 635/667 nm fluorescence (AID 1142).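 Note: fluorescence read at 667 nm with signal to noise per printed feature.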 The following applies: 635 nm fluorescence, higher = more signal.
Assay [11] is described as follows: cell viability in Huh7 cells, primary screen, cytotoxicity control for HCV replication inhibitor project, CellTiter-Glo luminescence, basal, 48 h (AID 1143).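 Note: Huh7 hepatoma cells carrying a hepatitis C replication reporter with no stimulus; test concentration not given here.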 The following applies: Huh7 HCV replicon, higher = more signal, called active from +8 up or from −8 down. Background: Cellular ATP, detected with luciferase, serves as a proxy for viable cell number.
The nature of assay [12]: P. aeruginosa biofilm formation inhibitors, primary screen, PAO1 strain, BacTiter-Glo luminescence, LB-PBS (AID 1144). The following applies: 12 h, higher = more signal.
Assay [13] in a line: CREB reporter modulators without forskolin, primary screen, cell-based, PC12, CRE-LacZ reporter, unstimulated (AID 1145). To be noted: no forskolin, luminescence, 4.5 h, higher = more signal, called active from +8 up or from −8 down.
Assay [14] in a line: CREB reporter modulators under forskolin, primary screen, cell-based, PC12, CRE-LacZ reporter, forskolin-stimulated (AID 1146).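 Note: PC12 cells with 6xCRE LacZ reporter stimulated by forskolin 10 µM; beta-galactosidase reporter signal reflecting CREB driven transcription.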 The following applies: luminescence, 4.5 h, higher = more signal, called active from +8 up or from −8 down.
The target of assay [15] is Streptavidin (Streptomyces avidinii) (UniProt P22629). Nature of the assay: streptavidin binders on small-molecule microarray, primary screen, artefact control for SMM compound annotation, biophysical, 635/667 nm fluorescence (AID 1147).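 Note: signal reflects streptavidin binding to arrayed compounds as a control protein.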 The following applies: streptavidin binding, higher = more signal.
Assay [16] is described as follows: small-molecule binders of probe aInhba, primary screen, biochemical, small-molecule microarray, 635/667 nm fluorescence (AID 1148).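 Note: score merges 667nm spot fluorescence with signal-to-noise for antibody binding to printed compounds.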 The following applies: higher = more signal.
Assay [17] addresses Torsin-1A (Homo sapiens) (UniProt O14656). The assay can be described thus: torsin A binders from cell lysate, primary screen, small-molecule microarray, wild-type, 635/667 nm (AID 1149). To be noted: COS7 hTOR1A-WT lysate, 635 nm fluorescence, higher = more signal.
Assay [18] shares this target. The assay can be described thus: small-molecule binders of mutant TOR1A in lysate, primary screen, cell lysate, small-molecule microarray, COS7 lysate, 635/667 nm fluorescence (AID 1150).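 Note: score pools 667 nm emission and signal to noise measuring lysate protein binding.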 To be noted: COS7 hTOR1A mutant lysate, 635 nm fluorescence, higher = more signal.
For assay [19], the system named is Sonic hedgehog protein (Shh). Nature of the assay: small-molecule binders of Shh protein, primary screen, biochemical, small-molecule microarray, 635/667 nm fluorescence (AID 1151).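 Note: Shh protein binding to compounds spotted on small-molecule microarray slides; score combines spot fluorescence intensity with signal-to-noise across triplicate slides.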 The following applies: small-molecule microarray binding, 635 nm fluorescence; higher = more signal.

Chain of Luciferin 4-monooxygenase (Photinus pyralis) (P08659 whole entry, looked up): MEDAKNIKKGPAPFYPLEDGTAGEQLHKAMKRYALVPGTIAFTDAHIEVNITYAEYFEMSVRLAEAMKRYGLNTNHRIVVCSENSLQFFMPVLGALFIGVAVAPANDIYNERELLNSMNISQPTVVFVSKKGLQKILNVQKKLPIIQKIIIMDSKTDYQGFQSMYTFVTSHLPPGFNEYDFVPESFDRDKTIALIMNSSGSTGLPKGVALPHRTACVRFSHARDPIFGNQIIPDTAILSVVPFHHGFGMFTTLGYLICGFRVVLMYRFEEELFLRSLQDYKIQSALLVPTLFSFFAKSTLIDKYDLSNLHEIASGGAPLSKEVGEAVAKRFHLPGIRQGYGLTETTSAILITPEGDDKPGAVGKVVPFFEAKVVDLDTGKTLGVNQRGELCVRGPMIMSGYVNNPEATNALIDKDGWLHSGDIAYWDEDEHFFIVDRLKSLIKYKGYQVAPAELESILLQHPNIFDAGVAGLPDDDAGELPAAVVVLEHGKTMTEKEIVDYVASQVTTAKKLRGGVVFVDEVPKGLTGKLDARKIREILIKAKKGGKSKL
Chain of Streptavidin (Streptomyces avidinii) (P22629 whole entry, looked up): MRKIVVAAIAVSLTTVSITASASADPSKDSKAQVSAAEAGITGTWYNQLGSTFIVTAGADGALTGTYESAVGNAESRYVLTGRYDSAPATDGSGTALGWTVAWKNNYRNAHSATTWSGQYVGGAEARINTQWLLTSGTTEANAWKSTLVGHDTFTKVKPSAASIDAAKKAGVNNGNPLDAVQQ
Chain of Torsin-1A (Homo sapiens) (O14656 whole entry, looked up): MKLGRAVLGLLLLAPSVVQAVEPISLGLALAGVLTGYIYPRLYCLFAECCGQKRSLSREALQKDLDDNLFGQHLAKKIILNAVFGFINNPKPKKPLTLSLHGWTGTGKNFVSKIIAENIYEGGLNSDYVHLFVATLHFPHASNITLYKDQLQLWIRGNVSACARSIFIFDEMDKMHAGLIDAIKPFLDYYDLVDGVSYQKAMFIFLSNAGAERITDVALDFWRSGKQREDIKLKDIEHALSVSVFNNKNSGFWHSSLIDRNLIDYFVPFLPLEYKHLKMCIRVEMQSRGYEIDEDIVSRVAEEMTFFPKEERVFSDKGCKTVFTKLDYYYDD
Chain of Follistatin (Homo sapiens) (P19883 whole entry, looked up): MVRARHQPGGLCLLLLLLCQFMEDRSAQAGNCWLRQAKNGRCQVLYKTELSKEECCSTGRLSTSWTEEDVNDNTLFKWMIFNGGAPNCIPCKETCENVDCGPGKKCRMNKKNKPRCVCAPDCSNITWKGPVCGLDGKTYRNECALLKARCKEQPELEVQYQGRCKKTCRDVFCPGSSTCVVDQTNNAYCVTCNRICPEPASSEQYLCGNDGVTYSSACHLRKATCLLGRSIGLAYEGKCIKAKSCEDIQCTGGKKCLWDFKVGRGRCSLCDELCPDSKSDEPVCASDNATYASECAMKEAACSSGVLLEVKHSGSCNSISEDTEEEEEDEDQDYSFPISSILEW
Chain of Focal adhesion kinase 1 (Homo sapiens) (Q05397 whole entry, looked up): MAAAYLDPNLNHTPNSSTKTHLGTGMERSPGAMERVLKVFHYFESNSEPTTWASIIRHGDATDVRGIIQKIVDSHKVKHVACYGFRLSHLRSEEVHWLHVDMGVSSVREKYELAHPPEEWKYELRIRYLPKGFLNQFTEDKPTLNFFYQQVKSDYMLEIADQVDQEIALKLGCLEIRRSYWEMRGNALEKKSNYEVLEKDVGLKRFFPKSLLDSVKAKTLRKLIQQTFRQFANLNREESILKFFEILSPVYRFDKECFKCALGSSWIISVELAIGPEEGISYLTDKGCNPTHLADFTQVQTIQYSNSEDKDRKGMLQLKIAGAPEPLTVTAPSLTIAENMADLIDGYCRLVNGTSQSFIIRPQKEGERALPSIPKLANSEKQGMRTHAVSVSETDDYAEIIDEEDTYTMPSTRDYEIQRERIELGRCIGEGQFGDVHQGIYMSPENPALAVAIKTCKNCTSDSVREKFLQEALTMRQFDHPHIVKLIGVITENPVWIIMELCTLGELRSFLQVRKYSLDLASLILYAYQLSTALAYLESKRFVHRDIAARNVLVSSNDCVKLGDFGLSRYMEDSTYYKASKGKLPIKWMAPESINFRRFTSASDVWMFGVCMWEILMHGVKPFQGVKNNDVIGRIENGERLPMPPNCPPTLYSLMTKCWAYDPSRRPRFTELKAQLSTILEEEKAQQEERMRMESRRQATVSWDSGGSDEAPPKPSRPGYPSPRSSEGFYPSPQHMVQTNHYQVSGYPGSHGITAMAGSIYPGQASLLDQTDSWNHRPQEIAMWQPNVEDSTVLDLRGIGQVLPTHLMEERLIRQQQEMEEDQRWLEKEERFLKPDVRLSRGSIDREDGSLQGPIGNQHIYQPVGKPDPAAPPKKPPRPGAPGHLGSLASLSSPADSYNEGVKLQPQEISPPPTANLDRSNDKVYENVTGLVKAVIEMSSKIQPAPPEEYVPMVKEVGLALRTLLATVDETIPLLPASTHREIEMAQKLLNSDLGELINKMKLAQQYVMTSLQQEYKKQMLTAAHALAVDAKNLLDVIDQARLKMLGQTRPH
Chain of Fibroblast growth factor 2 (Homo sapiens) (P09038 whole entry, looked up): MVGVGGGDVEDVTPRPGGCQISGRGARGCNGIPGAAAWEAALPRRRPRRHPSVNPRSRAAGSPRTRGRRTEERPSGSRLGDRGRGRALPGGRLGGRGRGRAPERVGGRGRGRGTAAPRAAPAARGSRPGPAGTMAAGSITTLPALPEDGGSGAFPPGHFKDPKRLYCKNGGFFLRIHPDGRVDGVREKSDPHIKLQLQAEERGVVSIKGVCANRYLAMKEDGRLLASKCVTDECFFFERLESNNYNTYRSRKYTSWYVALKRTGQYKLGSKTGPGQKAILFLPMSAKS

For the molecule `[N-]=[N+]=NCc1ccccc1C[C@@]1(C(=O)NCC(O)CO)N=C(c2ccc(OCCCO)cc2)O[C@@H]1c1ccccc1N=[N+]=[N-]` (stereo not given in full), the composite z-score in [1] was determined as 2.41; in assay [2], 1.22; in assay [3], 1.22; in assay [4], 0.962; in assay [5], 1.38; in assay [6] it was 1.58. Also, the composite z-score was -0.709 with Lefty1; 1.15 in assay [8]; 0.63 in [10]; 1.89 in assay [15]; 0.475 in assay [16]; 0.73 in the assay with Torsin-1A (Homo sapiens) [17]. In addition, the values for the composite z-score (with Torsin-1A (Homo sapiens) [18]; in assay [19]) were 1.07 and -0.762, respectively. The z-score is -0.043 in [7]; -3.13 (inactive) in assay [9]; -3.67 (inactive) in [11]; -0.68 (inactive) in [12]; 0.209 (inactive) in [13]; -1.57 (inactive) in assay [14].

Take `COC(=O)c1c(CC[C@@H](CO)NC(=O)N[C@H](Cn2cc(Cc3ccccc3)nn2)C(C)C)oc(C(C)=O)c1C(=O)OC`: the composite z-score in assay [1] was 0.583; in assay [2] it was 0.641; in assay [3], -0.0225; in assay [4], 0.519; in assay [5], 1.29; in [6] it was 1.51. Further, the composite z-score in the assay with Lefty1 is 1.24; in [8] it was 0.261; in [10], 0.367; in [15], -0.166; in [16], -0.0759; in the assay with Torsin-1A (Homo sapiens) [17], -0.372. The figures for the composite z-score (with Torsin-1A (Homo sapiens) [18]; in assay [19]) were 0.882 and 2.1, respectively. Moreover, the z-score in assay [7] was 0.0865; in [9], -0.0001 (inactive); in assay [11] it was -2.8 (inactive); in assay [12], -0.973 (inactive); in assay [13] it was 0.904 (inactive); in [14], -1.21 (inactive).

`NCCCCCNC(=O)[C@@H]1C[C@@H]2C(=O)NCC(=O)N2[C@@H]1c1ccc(O)cc1`: the composite z-score in [1] came to 2.18; in [2], 1.19; in assay [3], 0.0992; in assay [4], 0.948; in assay [5] it was 1.51; in [6], 1.79. For the same molecule, the composite z-score was 1.76 in the assay with Lefty1; 0.891 in assay [8]; 0.892 in [10]; 1.2 in assay [15]; -0.0963 in assay [16]; 1.06 with Torsin-1A (Homo sapiens) [17]. Also, the composite z-score in the assay with Torsin-1A (Homo sapiens) [18] came out at 0.682; in assay [19], 2.06. The z-score in assay [7] is 1.41; in [9], -1.11 (inactive); in assay [11], 0.104 (inactive); in assay [12], -0.735 (inactive); in assay [13] it was 0.557 (inactive); in assay [14], 0.467 (inactive).

With `Cc1ccc(C(C)CC(O)C2C=CC3C(=O)N(c4ccccc4)C(=O)C3N2Nc2ccc([N+](=O)[O-])cc2)o1` (stereo not given), the composite z-score is 0.484 in [1]; 1.23 in assay [2]; 0.772 in assay [3]; 0.904 in assay [4]; 1.06 in assay [5]; 0.232 in assay [6]. The composite z-score with Lefty1 is -0.0023; in assay [8] it was 0.646; in assay [10], 0.354; in [15], 1.71; in [16], -0.0131; with Torsin-1A (Homo sapiens) [17], -0.344. For the same molecule, the values for the composite z-score (with Torsin-1A (Homo sapiens) [18]; in assay [19]) were 0.222 and 0.442, respectively. For the same molecule, the z-score is -0.828 in assay [7]; 1.45 (inactive) in [9]; -0.344 (inactive) in assay [11]; -0.99 (inactive) in assay [12]; 0.136 (inactive) in [13]; 0.812 (inactive) in assay [14].

`Cc1ccc(S[C@]2(C(=O)NCCN3CCOCC3)CC(=O)N(Cc3ccccc3Cl)[C@@H]2c2ccc(CO)cc2)cc1`: the composite z-score in [1] is 1.69; in assay [2], -0.516; in assay [3] it was 0.155; in [4], -1.85; in assay [5], 0.157; in assay [6] it was -0.536. In addition, the composite z-score is -0.188 with Lefty1; 0.193 in [8]; -0.0036 in assay [10]; -0.625 in [15]; -0.255 in [16]; -2.16 in the assay with Torsin-1A (Homo sapiens) [17]. Moreover, the results for the composite z-score (in the assay with Torsin-1A (Homo sapiens) [18]; in [19]) were 0.269 and -0.143, respectively. Also, the z-score is -0.63 in assay [7]; 1.58 (inactive) in assay [9]; -2.93 (inactive) in assay [11]; -1.98 (inactive) in [12]; 0.441 (inactive) in assay [13]; 1.1 (inactive) in assay [14].
